Whole data set: some 35,000 sequences, median “fluorescence intensity (a.u.)” near 10,000, cut for the highest 2% near 52,000. This is one part of a sample in which the highest values are shown more often than they occur.

The values that follow come from PMC7819943, “Rice protein-binding microarrays: a tool to detect cis-acting elements near promoter regions in rice”.

The target in the test is T1, OsWOX13 (Oryza sativa, UniProt Q5QMM3 1-267).
T1 sequence: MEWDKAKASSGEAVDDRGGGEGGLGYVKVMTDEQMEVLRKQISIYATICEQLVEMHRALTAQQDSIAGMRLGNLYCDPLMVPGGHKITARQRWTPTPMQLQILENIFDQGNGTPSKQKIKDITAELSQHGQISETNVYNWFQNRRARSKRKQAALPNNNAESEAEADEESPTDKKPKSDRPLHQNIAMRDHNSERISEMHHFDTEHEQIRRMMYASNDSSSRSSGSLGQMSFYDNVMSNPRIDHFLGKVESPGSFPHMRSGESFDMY
Put plainly: protein-binding microarray (RPBM); PBS, 2% BSA, 51.3 ng/ul salmon testes DNA, 50 uM zinc acetate, 200 nM TF, 25 C, 1 h; high values mean tight binding. As to conditions: protein: recombinant; tags: N-terminal polyhistidine and DsRed monomer fusion (pET32a); label: CyDye5-dUTP incorporated in the synthesized complementary strand; 3' TTTTT single-stranded linker to array surface; dsDNA, one strand shown. Put shortly: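 An Axon 4000B scanner gave the binding signal as per-feature fluorescence intensity in arbitrary units. This followed washing of a custom Agilent array that had been incubated for 1 h at 25 °C with 200 nM protein in PBS, 2% BSA, salmon testes DNA and 50 µM zinc acetate. The proteins were transcription factors fused at the N-terminus to polyhistidine and DsRed, expressed in E. coli BL21-CodonPlus and purified on Ni–NTA.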
Consider “ATTAACTATAATTATCGGCTGCAATCTAATTCGAATGTAGCGGAGTCACCTAGTGCAG”, for which the binding signal was 30300 fluorescence intensity (a.u.). Consider “CAAAATATACTAATTTCTTCAAGCAAAGGTCCAGCCCATCCGGAGTCACCTAGTGCAG”, for which the binding signal is 3240 fluorescence intensity (a.u.). Consider “GTGAAAATGATTGGTCTTTTGATTAACATATGCAGCTTATCGGAGTCACCTAGTGCAG”, for which the binding signal was 53300 fluorescence intensity (a.u.). As for “GTTAATTTAATTGAAATTTAAATTTAAATCAATCTGCATTCGGAGTCACCTAGTGCAG”, the figure is 57600 fluorescence intensity (a.u.). Take “CATGGACAACAATCATTGCCTGTTACGCGCAAAGTTCTCGCGGAGTCACCTAGTGCAG”: the binding signal is 8490 fluorescence intensity (a.u.).

As for “TTAGATTGGGACAGTACGTAGGAATTGGTTGATTTCCGGGCGGAGTCACCTAGTGCAG”, the binding signal was 16300 fluorescence intensity (a.u.). As for “CGTCTAATTAAGCGTAGACGATCTGATTCGCTAGCTCGCACGGAGTCACCTAGTGCAG”, the figure is 10600 fluorescence intensity (a.u.). As for “CAGATTAAAATTTCTGCTCAAGCTAGCCATCGATCATCTGCGGAGTCACCTAGTGCAG”, the figure is 3930 fluorescence intensity (a.u.). For “ATTAATTATCTAATTAATTAATTAGCCCATCTGCTTACTTCGGAGTCACCTAGTGCAG”, the binding signal is 65000 fluorescence intensity (a.u.). For the sequence “TCATTAATGATCTAATCACCAACTAAACTCCCTATCAATTCGGAGTCACCTAGTGCAG”, the binding signal was 18200 fluorescence intensity (a.u.). As for “TCCCCTCTGATTAATTAATTAATTAATTAATTAGCTAAAACGGAGTCACCTAGTGCAG”, the figure is 65500 fluorescence intensity (a.u.).

For “ATCAAATCATATGTTAGATTGATCCTTCAATTAGTTAATTCGGAGTCACCTAGTGCAG”, the binding signal is 24400 fluorescence intensity (a.u.).

On to “TCTGATTGGTACATGCTCACCTGGTTGGCTGGTTCTTCAGCGGAGTCACCTAGTGCAG”, for which the binding signal is 53800 fluorescence intensity (a.u.). For the sequence “CTTCAATAATTAATTTATATTGTACTAATATGTTTGTAAACGGAGTCACCTAGTGCAG”, the binding signal is 17900 fluorescence intensity (a.u.). “ACAAATTAGCTATTATATTGGCTATAGATGATTTGGAGTACGGAGTCACCTAGTGCAG”: the binding signal is 42300 fluorescence intensity (a.u.). On to “CCTTGCAATCATTCATCAGAGGAGGAGTTCTACAGTGATGCGGAGTCACCTAGTGCAG”, for which the binding signal is 3760 fluorescence intensity (a.u.). In the case of “ATGGTTTGACTTGGATAAACTGGATTCTTAACTCAAACCTCGGAGTCACCTAGTGCAG”, the binding signal was 3410 fluorescence intensity (a.u.).

With “CAGGCTGCTTAATTACATATATCTAGATATATATATTATTCGGAGTCACCTAGTGCAG”, the binding signal is 3870 fluorescence intensity (a.u.). Take “ACAAAGTAATTGATTTCTTGTGTGAGGCCTTGTTTAGATCCGGAGTCACCTAGTGCAG”: the binding signal was 53400 fluorescence intensity (a.u.). With “ATGAATTGTTAATTTTGCAAGCTGAACTTCTCATGTTTGGCGGAGTCACCTAGTGCAG”, the binding signal is 11100 fluorescence intensity (a.u.). Take “AATTAATAAAATAAATCTATTACAGTTAACTAAAGGTATTCGGAGTCACCTAGTGCAG”: the binding signal is 5780 fluorescence intensity (a.u.).

As to “GGCTTAATTGTTGATTAAACATCAGGCTCTTCTTGCATATCGGAGTCACCTAGTGCAG”, the binding signal is 54900 fluorescence intensity (a.u.). For “TTCACGCTTGATTGGGCTGGGATTAAGGCCCATTTATACACGGAGTCACCTAGTGCAG”, the binding signal is 23500 fluorescence intensity (a.u.).

As for “TTGTATTTGTTAATGGAATGCTGATTGGTGCACAGCAAACCGGAGTCACCTAGTGCAG”, the binding signal is 29900 fluorescence intensity (a.u.). Regarding “CAGTGTGATTGACTGTTGAGGCGGAGTCGGAGCTGCTTGTCGGAGTCACCTAGTGCAG”, the binding signal was 50900 fluorescence intensity (a.u.). On to “GATTAGGTTAATTGAGATCTGCCTTGCTCTGCTCTGCTCGCGGAGTCACCTAGTGCAG”, for which the binding signal was 21500 fluorescence intensity (a.u.). For “TATGATTAAAATTGTTTTGAACCATTGCACGCACCAGCATCGGAGTCACCTAGTGCAG”, the binding signal was 18500 fluorescence intensity (a.u.). Regarding “TATAAAATTGATGGTTGGAATTATAAATATTTCGATTGAACGGAGTCACCTAGTGCAG”, the binding signal is 9830 fluorescence intensity (a.u.).

“TCAATAAATCATAAAACAAATTTATTAAGCCTAATTAATCCGGAGTCACCTAGTGCAG”: the binding signal was 14000 fluorescence intensity (a.u.). “CTTAATTAGCTCTAGCGAGCTAGCTAGCTTGCTCTGTCTTCGGAGTCACCTAGTGCAG”: the binding signal was 24200 fluorescence intensity (a.u.). Regarding “CATAATTAAAATACTTAAAATATGTGCTCGTAATTATTTACGGAGTCACCTAGTGCAG”, the binding signal was 6000 fluorescence intensity (a.u.). As for “CTAGTAATTACAAACATTGGAACTGAGTTTTGGTTGGGGTCGGAGTCACCTAGTGCAG”, the figure is 23800 fluorescence intensity (a.u.); as for “AAGATTGAAGGCAACCAAACCAACAAGGATGGATGCTTCTCGGAGTCACCTAGTGCAG”, 16500 fluorescence intensity (a.u.); as for “TTTTAGATTGGGTTATTTATAAGGCTAAGTTTTAATTTAACGGAGTCACCTAGTGCAG”, 4150 fluorescence intensity (a.u.). With “CCTAATTAAGTGGATTTTAGTTTTATATATTATTTAACTTCGGAGTCACCTAGTGCAG”, the binding signal is 25700 fluorescence intensity (a.u.). Take “ACAATTAACTAATAATAATTAGTGATTACTTATCTTGATTCGGAGTCACCTAGTGCAG”: the binding signal is 45300 fluorescence intensity (a.u.). As for “ACATGGGAATTTTGGTGGGATGGGGATGGGGATGGGGAATCGGAGTCACCTAGTGCAG”, the binding signal is 7450 fluorescence intensity (a.u.). On to “CTGATTAGCATGCAGGATAGGAACTGATCTGTACTTGTCGCGGAGTCACCTAGTGCAG”, for which the binding signal was 22300 fluorescence intensity (a.u.). As to “CACGGATTATTTTGAGCAATTACCGCTCTAATCCGGGGCGCGGAGTCACCTAGTGCAG”, the binding signal was 3600 fluorescence intensity (a.u.).

As for “CAGAATGACAACATTGACTGATTGACACTAGAAATACATACGGAGTCACCTAGTGCAG”, the binding signal is 39000 fluorescence intensity (a.u.).

Consider “CCGAAATTTGTCTCTTAATCATATACCGCACTTTCTGCCACGGAGTCACCTAGTGCAG”, for which the binding signal was 16100 fluorescence intensity (a.u.).

As for “GACAAATTTACAGTAGTTTAACTTTAAGCAAAGTCAAAACCGGAGTCACCTAGTGCAG”, the binding signal is 6260 fluorescence intensity (a.u.). For “AAATCATTAATAGTGCGTGATTAATTGAGTATTAATTATTCGGAGTCACCTAGTGCAG”, the binding signal was 8480 fluorescence intensity (a.u.). Take “TATATGGATTAACAGATAATTAGCAGCGGGGTTAGCAAAACGGAGTCACCTAGTGCAG”: the binding signal was 21000 fluorescence intensity (a.u.).
